Results reported in PubChem BioAssay AID504329 (Southern Research Specialized Biocontainment Screening …, 2011).
Out of some 340,000 compounds screened, about 1,000 (0.29%) were called active. The list is a sample of the results. Results with a measured potency or affinity are listed apart. A number with no mark means an inactive call. Rule as the data show it: inconclusive = inhibition above about 27% without an active follow-up result; inactive = below that.

Experiment: H1N1 influenza NS1A inhibitors, functional cell based assay (AID 504329)
Conditions: percent inhibition, at 12.5 µM, hits give high values

| SMILES | inhibition [%] |
| --- | --- |
| CC(C)c1ccc(NC(=S)Nc2ccc3[nH]c(=O)[nH]c3c2)cc1 | 1.94 |
| Cc1ccc(S(=O)(=O)N2CCOCC2)cc1NS(=O)(=O)c1ccc(F)c(F)c1 | -3.51 |
| Cc1c(C(=O)Nc2ccccc2)c2cc(O)ccc2n1Cc1ccccc1 | -3.07 |
| O=C1CCCN1CCC1CCN(C2CC(=O)N(Cc3ccc(N4CCCC4=O)cc3)C2=O)CC1 (configuration not stated) | 18.3 |
| COc1ccc(OC)c(C(=O)CN2CCN(S(=O)(=O)c3ccc(Br)cc3)CC2)c1 | 0.97 |
| NC(=O)c1nsc(C(=O)N(c2ccc(F)cc2)C(C(=O)NC2CCCC2)c2ccncc2)c1N (configuration not stated) | 7.29 |
| CC1CCC2(CC1)C(Nc1cccc(Cl)c1)=NC(=S)N2CC#N (configuration not stated) | 11.2 |
| NC(=O)c1c(NC(=O)Cn2nc(C(=O)O)c3ccccc3c2=O)sc2c1CCC2 | 0.19 |
| CCOC(=O)c1c(NC(=O)CSc2nncn2C)sc(C)c1C | -1.87 |
| COc1cnc(-c2ccccn2)nc1Oc1ccccc1 | 10.4 |
| COc1ccc(Oc2nc(-c3ccccn3)ncc2OC)cc1 | 7.31 |
| Cc1nc2c(C)cccc2c2c1COC2 | -0.38 |
| CCOC(=O)c1sc(NC(=O)CSc2nc3c(cc2C#N)CCCCC3)c(C#N)c1C | 0.28 |
| Cc1c(NC(=O)c2ccc(C(=O)Nc3c(C)n(C)n(-c4ccccc4)c3=O)cc2)c(=O)n(-c2ccccc2)n1C | 11.8 |
| CCCCC[C@H]1CN(C2CCCCC2)C(=O)[C@@H]1CC(=O)NCc1ccccc1 | -4.52 |
| Cc1ccc2[nH]c3nc(N/N=C/c4cccc(O)c4)nnc3c2c1 | 5.99 |
| Cc1ccc2[nH]c3nc(SCC#N)nnc3c2c1 | 3.03 |
| Cc1ccc(C)c(N(C)S(=O)(=O)c2ccc3[nH]cc(C(=O)NCCN4CCOCC4)c(=O)c3c2)c1 | 13.2 |
| CCCCNc1c([N+](=O)[O-])cc(C(=O)O)cc1[N+](=O)[O-] | 25.7 |
| CCCCNc1nc(N)ncc1[N+](=O)[O-] | -2.32 |
| [O-][N+]1=c2ccc(Nc3ccccc3)cc2=NC12CCCCC2 | 16.6 |
| O=[N+]([O-])c1ccc2c(c1N1CCCCC1)=NC1(CCCCC1)[N+]=2[O-] | -7.13 |
| Cc1noc(C)c1S(=O)(=O)N1CCC(C(=O)O)CC1 | -5.05 |
| CC1(C)CC(CCN)(Cc2ccccc2Cl)CCO1 (configuration not stated) | -1.58 |
| COc1ccccc1N1CCN(C(=O)c2c(-c3c(F)cccc3Cl)noc2C)CC1 | -1.81 |
| CCOc1ccc2noc3c2c1C(=O)c1ccccc1-3 | 7.74 |

| SMILES | inhibition [%] |
| --- | --- |
| O=C1c2ccccc2-c2c1cccc2C(=O)N1CCOCC1 | -11.9 |
| CN1CCN(c2cccc3c2C(=O)c2ccccc2C3=O)CC1 | 4.2 |
| O=C1c2ccccc2C(=O)c2cc(N3CCCCC3)ccc21 | -3.43 |
| O=C1c2ccccc2-c2onc3ccc(Oc4ccccc4)c1c23 | 11.9 |
| O=C1C(Cl)=C(N2CCCCC2)C(=O)N1c1ccccc1Cl | -3.44 |
| N#Cc1c(Cl)cccc1N1CCCC1 | -9.33 |
| Nc1ccccc1N1CCOCC1 | 0.99 |
| O=C(N1CCCC1)C12CC3CC(CC(C3)C1)C2 | -8.92 |
| CCCOc1ccc(C(=O)OCC(=O)c2c(N)n(C)c(=O)n(C)c2=O)cc1OCC | -1.83 |
| CCN(CC(=O)NC(=O)NCc1ccccc1)CC(=O)Nc1cc(Cl)ccc1C | -8.38 |
| CC(C)Cn1c(N)c(C(=O)COC(=O)c2c(F)cccc2F)c(=O)n(C)c1=O | -5.45 |
| Cc1ccc(CCNC(=O)c2ccc(CS(=O)(=O)Cc3ccc(F)cc3)o2)cc1 | 2.69 |
| O=C(NNc1cccc([N+](=O)[O-])c1)/C(=C\c1cccnc1)NC(=O)c1ccccc1 | 9.25 |
| COc1cc(CN(CC(C)C)S(=O)(=O)c2ccccc2Br)cc(OC)c1 | -4.89 |
| Cc1ccc(NC(=O)c2cccc(S(=O)(=O)NCc3ccccc3)c2)nc1 | -4.84 |
| CCN(CC(=O)Nc1ccccc1OC)C(=O)CSCc1ccc(C)cc1 | 1.31 |
| COc1cc(-c2nc(CN3CCN(CC(C)C)C(=O)[C@@H]3C)c(C)o2)ccc1F | 8.73 |
| CCNc1ccccc(-c2ccc3ccccc3n2)c1=O | -10 |
| CC(=C1C(=O)c2ccccc2C1=O)N1CCN(Cc2ccccc2)CC1 | -9.47 |
| CC(=O)N(C)c1ccc(N2CCOCC2)c2c1C(=O)c1ccccc1C2=O | 16.8 |
| COc1ccccc1N1CCN(Cc2ccccc2)CC1 | -11.8 |
| O=C1c2ccccc2-c2onc3ccc(NCc4ccco4)c1c23 | 26 |
| O=C1C=C(N2CCOCC2)c2ccccc2C1=O | -1.26 |
| O=C(O/N=C/c1ccc(Br)cc1)c1ccc(F)cc1 | 5.19 |
| CCC(C)N(C(=O)COC(=O)CSc1ccc(C)c(C)c1)C1CCS(=O)(=O)C1 (configuration not stated) | -5.16 |
| COc1ccc2[nH]c(C(=O)NCc3ccccc3)cc2c1 | 15.2 |

| SMILES | inhibition [%] |
| --- | --- |
| Clc1ccccc1-c1ccc2ncnc(NCc3cccs3)c2c1 | 9.25 |
| Cc1nc(N2CCCCC2)c2ccsc2n1 | -1.56 |
| Cc1ccc(CN2C(=O)C(=O)c3cc(C)ccc32)cc1 | 3.72 |
| CN1CCN(C(c2ccc(Cl)cc2)c2cc(Cl)c3cccnc3c2O)CC1 (configuration not stated) | 2.9 |
| CN1CCN(C(c2ccccn2)c2cc(Cl)c3cccnc3c2O)CC1 (configuration not stated) | 14.5 |
| CN1CCN(C(c2ccc(F)cc2)c2ccc3cccnc3c2O)CC1 (configuration not stated) | 7.02 |
| Oc1c(C(c2ccc(Cl)cc2)N2CCCC2)cc(Cl)c2cccnc12 (configuration not stated) | -6.42 |
| Cc1ccc(C(c2cc(Cl)c3cccnc3c2O)N2CCN(C)CC2)cc1 (configuration not stated) | 5.08 |
| CCN1CCN(C(c2ccc(C(F)(F)F)cc2)c2ccc3cccnc3c2O)CC1 (configuration not stated) | 16.8 |
| CCCCn1c(N)c(N(CCOC)C(=O)COC(=O)COc2c(C)cccc2C)c(=O)[nH]c1=O | -13 |
| CC(C)(C)c1cc(NC(=O)CSc2nncs2)n(-c2ccccc2)n1 | 1.18 |
| Cc1cc(C(=O)NC(Cc2c[nH]c3ccccc23)C(=O)O)c(C)o1 (configuration not stated) | 1.37 |
| COc1ccc(S(=O)(=O)Nc2ccc3c(c2)N(C(C)=O)CCC3)cc1OC | 4.6 |
| O=C(CNS(=O)(=O)c1ccc(F)cc1)N1CCN(c2ccc(F)cc2)CC1 | -9.78 |
| COc1ccc(C(=O)c2sc(Nc3ccc(NC(C)=O)cc3)nc2C)cc1 | -2.13 |
| CN(C)c1ccc(/C=C2\CCCCC2=O)cc1 | 12.2 |
| CN(C)c1ccc(C=C2C=Cc3ccccc32)cc1 | 11.1 |
| COc1cc(C(=O)N=c2sccn2C)c([N+](=O)[O-])cc1OC | -1.77 |
| O=C(Cn1nnc(-c2ccccc2)n1)N1CCN(c2ccc(F)cc2)CC1 | 11.4 |
| Cc1cccc(NC(=O)NNC(=O)c2ccccn2)c1 | 0.66 |
| COc1ccc(C(=O)NNC(=O)c2ccccn2)cc1 | -9.69 |
| COCCCNC(=S)NNC(=O)c1csc(C)n1 | -15.3 |
| CC(C)C(=O)NNC(=O)c1ccccn1 | -2.86 |
| COCCCNC(=S)NNC(=O)c1cccnc1 | -5.08 |
| S=C(NCc1ccccn1)Nc1ccc(Cl)c(Cl)c1 | 1.31 |
| COC(=O)c1nc2n(n1)C(c1ccc(OC)c(OC)c1)C(C(=O)OC1CCCCC1)=C(C)N2 (configuration not stated) | 1.19 |

| SMILES | inhibition [%] |
| --- | --- |
| Cc1nnc(NC2CCCCC2)[nH]c1=O | -4.74 |
| COc1ccc(NS(=O)(=O)c2ccc(C(=O)N3CCN(Cc4ccccc4)CC3)cc2)cc1 | 11.9 |
| Cc1onc(-c2c(F)cccc2Cl)c1C(=O)c1ccccc1 | 20 |
| O=C(NCC(c1ccco1)N1CCc2ccccc2C1)c1cccc([N+](=O)[O-])c1 (configuration not stated) | -12.3 |
| Cn1c(=O)c2c(nc(NCc3ccccc3)n2C)n(C)c1=O | 1.83 |
| COc1ccccc1/C=C1\C(=O)NC(=S)N(c2ccccc2)C1=O | -27.6 |
| O=C(Nc1csnn1)OCc1ccccc1 | -22.9 |
| Cc1[nH]c2ccccc2c1/C=N/n1cnnc1 | -3.32 |
| Cc1[nH]c2ccccc2c1/C=N/O | -0.17 |
| O=C(c1cccc(S(=O)(=O)N2CCOCC2)c1)N(Cc1ccco1)Cc1cccs1 | 4.9 |
| Oc1ccccc1C=Nc1cccc2ccccc12 | -4.35 |
| Oc1ccccc1C=Nc1ccccc1-c1nc2ccccc2[nH]1 | 41.1 |
| Cc1ccc(Nc2cc(C)nc3c(C)cccc23)cc1 | -2.9 |
| O=S(=O)(NCc1cc(-c2ccccc2Cl)no1)c1ccc(Cl)cc1 | 0.63 |
| COc1ccc(CNc2nc3nc(C)cc(C)n3n2)cc1 | 1.24 |
| CSc1ncccc1C(=O)Nc1cccc(S(=O)(=O)N2CCCC2)c1 | -2.85 |
| O=C(COC(=O)c1ccccc1O)NNC(=O)c1ccc(Br)cc1 | 7.27 |
| O=C(C1CCN(Cc2nc(Cc3cccc(F)c3)no2)CC1)N1CCOCC1 | 7.26 |
| Cc1nnc2sc(SCc3cccc(Cl)c3)nn2c1=O | 2.99 |
| Cc1ccc(NC(=O)CSc2nn3c(=O)c(C)nnc3s2)cc1Cl | 12.2 |
| Cc1nnc2sc(SCC(=O)Nc3nccs3)nn2c1=O | -3.22 |
| Cc1cccc(CSc2nn3c(=O)c(C)nnc3s2)c1 | -3.29 |
| Cc1nnc2sc(SCc3ccc(Cl)cc3)nn2c1=O | -5.29 |
| Cc1nnc2sc(SCC(=O)Nc3ccc(Br)cc3)nn2c1=O | 24.3 |
